Laboratory results taken from PubChem BioAssay (NCI).
About 83,000 compounds went through this panel and 20% of them were active in at least one assay; those are over-represented in the sample as a whole.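 For each line, cells grew in 96-well plates with the test compound present at a single concentration for 48 hours.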 Values without a mark were called inactive. Calls of active or inactive are those of the source. Rule for the calls: active = growth percent below 10; inactive = the rest.

Each compound was assayed on HL-60(TB) leukemia (assay: NCI-60 one-dose screen, 48 h (100 = growth as untreated, 0 = no growth, -100 = all killed)). Details: 10 µM unless noted.

Row | SMILES | growth
1 | C=C1CCC2C(C)(COC(=O)CC)C(OC(=O)CC)CCC2(C)C1C/C=C1/C(=O)OCC1OC(=O)CC (stereo unspecified) | -43.8% (active)
2 | CCn1c(-c2nonc2N)nc2c(C#CC(C)(C)O)ncc(OC[C@H]3CCCNC3)c21 | 41%
3 | C[C@@]1(CCC#N)[C@H]2CC[C@@H]3[C@H]4[C@H](C(=O)/C=C/c5cccnc5)CC[C@]4(C#N)CC[C@@]3(C)[C@]2(C)CC[C@H]1C(=O)/C=C/c1cccnc1 | 46%
4 | O=C(CN1C=NC2C(N3CCOCC3)=NC=NC21)c1cccc2ccccc12 (stereo unspecified) | 103%
5 | CC1(C)NCCC[C@]2(C)[C@H]3CC[C@H]4[C@H]5[C@H](C(=O)/C=C/c6cccnc6)CCC[C@]5(CO)CC[C@@]4(C)[C@]3(C)CC[C@@H]12 | 23.9%
6 | N[C@H]1CCC[C@@H]1NCCCCN1C(=O)c2cccc3cc([N+](=O)[O-])cc(c23)C1=O | 29.4%
7 | O=C(N=Nc1c(O)[nH]c2ccccc12)Nc1ccc(F)cc1 | 94.5%
8 | COc1ccc(C2CC(c3ccccc3)=Nc3ccccc3S2)cc1 (stereo unspecified) | 85.7%
9 | CC1=C2CC/C(C)=C/CC[C@]3(C)O[C@H]3CC/C(C)=C/[C@H]2OC1 | 86.5%
10 | CN1CCN(CCCCCN=c2cc3c(=O)n(CCCCCN4CCN(C)CC4)c(=O)c4c(NCCCCCN5CCN(C)CC5)cc5c(O)n(CCCCCN6CCN(C)CC6)c(=O)c2c5c4-3)CC1 | 51.5%
11 | Nc1ccc(-n2c(=O)oc3ccc(Cl)cc3c2=O)c(Cl)c1 | -42.8% (active)
